Results taken from PubChem BioAssay AID504444 (National Center for Advancing Translational Sciences (NCATS), 2011).
The campaign covered roughly 360,000 compounds. About 7,500 (2.1%) were called active. Inconclusive results (about 20%) are left out. Many of the other results were omitted from the sample, so actives are more common in it than they were. Unmarked numbers belong to inactive results. Calls follow the shape of the dose curve; as a rule, active = well fitted inhibition curve with a large enough effect; inconclusive = small, poorly fitted or top-dose-only effect, or effect the other way; inactive = flat fitted curve, though single readings scatter.

test: Nrf2 qHTS screen for inhibitors; conditions: A549 ARE-Fluc reporter, luciferase luminescence, 18-24 h; series mostly up to 46 µM; activity change, negative = inhibition: at the top concentration; also: nearly all actives have a fitted effect of over 60% in size
Source text: NIH Molecular Libraries Probe Production Network [MLPCN]
NIH Chemical Genomics Center [NCGC]
Assay Provider: Shyam Biswal, Johns Hopkins University
Nrf2 is a transcription factor that maintains cellular redox homoestasis and protects cells from xenobiotics. Nrf2 binds to the antioxidant response element (ARE) to induce gene expression of a broad spectrum of genes that encode for antioxidants. […] Finding a small molecule that act as an inhibitor of Nrf2 function would represent a novel therapeutic target that could lead to improvement in survival of patients undergoing chemo- and/or radio- therapy.
This is the Nrf2 activity measured in the luminescent read.
1. Shibata, T., et al., Genetic Alteration of Keap1 Confers Constitutive Nrf2 Activation and Resistance to Chemotherapy in Gallbladder Cancer. Gastroenterology, 2008.
2. Sjoblom, T., et al., The consensus coding sequences of human breast and colorectal cancers. Science, 2006. 314(5797): p. 268-74.
NCGC Assay Protocol Summary:
A concentration-response assay was performed with A549 ARE_Fluc cells which are suspended in 5% FBS OPTI-MEM. Five uL were dispensed into 1536-well white TC-treated plate using the Kalypsys dispenser to achieve a density of 5000 cells/well in all columns except column 1. The plate is incubated at 37deg C at 5% CO2 for 2 hours before 23 nL of compounds are added with the Kalypsys pin tool equipped with a 1,536-pin array containing 10-nL slotted pins (FP1S10, 0.457-mm diameter, 50.8 mm long; V&P Scientific). The control compounds Budesonide and Staurosporine are both added at a concentration of 2mM and Budesonide is also added as a 1:10 titration, starting at 200uM, to achieve dose-response. After an 18-24 hour incubation at 37deg C at 5% CO2, 5ul of medium is added to column 1. Afterwards 1ul of 5x of CellTiter-Fluor (Promega) is added to every well. The plate is then incubated at 37deg C at 5% CO2 for 30 minutes before they are read on the ViewLux (Perkin Elmer) for a fluorescent read Ex=405(10)/Em=525(10) for a 3 second exposure, 2x binning, and high gain. Then 3 uL of 3x BugLite is dispensed into all wells and the plate is incubated at ambient room temperature for 15 minutes. Afterwards another ViewLux read is performed using the clear filter to get a luminescent read with the settings of 40 second exposure, 2x binning, and high gain. Cytotoxicity is assessed through the first fluorescent read and then biochemical activity against Nrf2 is measured in the luminescent read.
% is scaled to controls: 0 for no effect and ±100 for the full control effect; potency is read from the fitted curve at half-maximal effect.

Compound | activity change, negative = inhibition [%] | Potency
CCOc1ccc(S(=O)(=O)N2CCCCC2)cc1NC(=O)CN1CCCC1c1cccs1 (centres undefined) | – | 8.2 µM (active)
CCNS(=O)(=O)c1ccc(CCC(=O)N2CCN(c3cc(Cl)ccc3C)CC2)cc1 | – | 8.2 µM (active)
Cc1ccccc1C(=O)N(Cc1ccc(N(C)C)cc1)CC1CCCO1 (centres undefined) | -10.2 | –
Cc1cc(Cl)ccc1OCC(=O)N(Cc1ccc(N(C)C)cc1)C1CCS(=O)(=O)C1 (centres undefined) | -18.6 | –
CCOC(=O)c1c(-c2ccc(OC)cc2)oc2ccc(OCc3ccc(C(=O)OC)cc3)cc12 | -9.39 | –
Cc1oc2c(c1C(=O)N1CCOCC1)C(=O)c1ccccc1C2=O | – | 16.4 µM (active)
COc1ccc(N(C)C(=O)C2CCN(S(=O)(=O)c3cccc4nsnc34)CC2)cc1 | – | 8.2 µM (active)
Cc1ccc(NS(=O)(=O)c2cc3c(cc2Br)NC(=O)CO3)cc1C | -16.4 | –
COc1ccccc1CNC(=O)c1ccc(CS(=O)(=O)c2ccccc2)o1 | 0.412 | –
COCCN(Cc1ccco1)C(=O)Cn1ncc2c([nH]c3ccccc32)c1=O | -8.84 | –
CC(=O)c1ccc(N2CCN(C(=O)c3ccc(Cl)c(S(=O)(=O)NC4CC4)c3)CC2)c(F)c1 | -4.28 | –
Cc1nn(-c2ccccc2)c(C)c1NC(=O)CCl | -1.19 | –
CC(=O)Nc1cccc(/C(C)=N/NC(=O)c2c(-c3ccccc3Cl)noc2C)c1 | – | 9.2 µM (active)
COc1ccccc1C(=O)Nc1ccccc1C(=O)Nc1ccccc1 | -15.1 | –
CCOC(=O)c1ccc(NC(=O)c2nc[nH]c2C(=O)NCc2ccccc2)cc1 | -19.4 | –
O=S(=O)(c1ccc(Br)cc1)c1nc(-c2ccccc2)oc1NCc1cccnc1 | – | 20.6 µM (active)
COC(=O)c1c(NC(=O)c2ccc(Cl)c(Cl)c2)sc2c1CCCC2 | 11.6 | –
Cc1ccc(N2C(=O)N3[C@@H]4c5ccccc5OC[C@@H]4[C@@H](c4ccccc4)[C@@]3(C)C2=O)cc1 | 1.3 | –
O=C(NCC1CCCCC1)c1cc(S(=O)(=O)N2CCCCC2)ccc1N1CCOCC1 | -13.3 | –
Cc1ccc(-c2cc(C(=O)Oc3ccccc3Cl)no2)cc1C | 12.8 | –
Cc1cccc(NC(=O)c2cccnc2Cl)n1 | 4.02 | –
Cc1ccc(F)cc1NC(=O)CCSc1nc(-c2ccco2)cc(C(F)(F)F)n1 | -13.2 | –
Cc1ccc(N2CC(c3nnc(Cc4ccccc4Cl)o3)CC2=O)cc1 (centres undefined) | 18.7 | –
CCOC(=O)c1cnc(SCC(=O)Nc2cccc(OC)c2)nc1N | – | 25.9 µM (active)
CC(=O)OC1CCC2C3CCC4=C(CC(F)C(=O)C4)C3CCC12C (centres undefined) | -23.5 | –

Compound | activity change, negative = inhibition [%] | Potency
COc1ccccc1N1CCN(c2ccc(=O)n(CC(=O)NCc3ccc(OC(C)C)cc3)n2)CC1 | -22.3 | –
O=C(Nc1cccc(C(=O)NC2CC2)c1)c1ccc(F)c(S(=O)(=O)N2CCOCC2)c1 | -9.02 | –
O=C1CC(c2ccccc2)=NN1c1ccc([N+](=O)[O-])cc1 | -13.5 | –
O=C(NCCS(=O)(=O)NCc1ccc(F)cc1)c1ccccc1 | 3.15 | –
Cc1ccc(CN(C(=O)COc2ccc(Cl)cc2C)C2CCS(=O)(=O)C2)o1 (centres undefined) | 10.4 | –
Cc1c(Cl)cccc1NC(=O)CCS(=O)(=O)c1ccc2c(c1)oc(=O)n2C | -4.02 | –
COc1ccc(S(=O)(=O)N2CCCCCC2)cc1NC(=O)Cc1ccc(OC)c(OC)c1 | -5.21 | –
COc1cc(C(=O)NC2CCN(C)CC2)ccc1Nc1ncc2c(n1)N(C1CCC(O)CC1)CCC(=O)N2C (centres undefined) | 5.46 | –
CC(=O)Nc1ccc(S(=O)(=O)N2CCN(S(=O)(=O)c3cccs3)CC2)cc1 | -12.1 | –
Cc1sc2ncn(CC(=O)N3CCN(c4ccc(F)cc4)CC3)c(=O)c2c1S(=O)(=O)N1CCN(c2ncccn2)CC1 | -18 | –
O=C(O)/C=C\C(=O)Nc1ccc(OCc2ccccc2)cc1 | 18.1 | –
Cc1nn(Cc2ccc(F)cc2)c(C)c1NC(=O)c1cc(CC(C)C)on1 | – | 20.6 µM (active)
CCOC(=O)c1c(C)oc2nc(C)nc(N(CC(C)C)CC(C)C)c12 | -23.4 | –
CC[C@]12c3[nH]c4cc(CCC(=O)N(C)C)ccc4c3CCN1C(=O)[C@@H](CC(=O)NCCCn1ccnc1)C[C@@H]2C(=O)N1CCN(C(=O)C2CC2)CC1 | – | inactive
CN(Cc1ccccc1)C(=O)c1ccc(COc2ccccc2)cc1 | 1.07 | –
O=S(=O)(c1ccc2c(c1)OCCCO2)N1CCN(S(=O)(=O)c2c(F)cccc2F)CC1 | 18.5 | –
CC1C=CCC2C(=O)N(c3cccc(C(=O)N4CCCCCC4)c3)C(=O)C12 (centres undefined) | 10.5 | –
Cc1ccc(-n2c(=O)c3cccnc3n2CC(=O)NCc2ccc(F)cc2)cc1C | -7.78 | –
C=CCNc1scc(-c2ccccc2)[n+]1CC=C | 17.2 | –
CCOc1ccc(C(=O)c2cn(Cc3ccccc3OC)c3ccc(F)cc3c2=O)cc1 | -6.53 | –
COc1ccc(S(=O)(=O)N(C)C[C@H]2Oc3c(NC(=O)Nc4ccc5c(c4)OCO5)cccc3C(=O)N([C@H](C)CO)C[C@@H]2C)cc1 | -10.5 | –
Cc1cccc(N2CCN(C(=O)c3oc(=O)c4ccccc4c3-c3ccccc3)CC2)c1C | -3.23 | –
COc1cccc(/C=C/C(=O)OCC(=O)N2CCN(c3ccccc3)CC2)c1 | -5.53 | –
CNC(=O)c1cccc2nc3ccccc3nc12 | – | 5.8 µM (active)
